The nature of assay [1]: viability loss in pontine glioma line – cell-based, SU-DIPG-XIII, MIPE5.0, CellTiter-Glo, qHTS, dose response (AID 1347064; cut-off not given, nearly all actives have AC50 up to about 23 µM;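 as to AC50: cells exposed to compound for 48 hours before the viability read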). As to conditions: CellTiter-Glo ATP luminescence.
Assay [2] in a line: JHH-DIPG-1 glioma cell viability, MIPE5.0 library, CellTiter-Glo luminescence, qHTS (AID 1347067).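 Also: cells exposed to compound for 48 hours before readout.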 As to conditions: JHH-DIPG-1 glioma viability, CellTiter-Glo ATP luminescence.
Assay [3] can be described thus: growth inhibition of DIPG cells – cell-based, MIPE5.0 library, qHTS (AID 1347068; cut-off not given, nearly all actives have IC50 up to about 30 µM). As to conditions: SU-DIPG-XXV viability.
Assay [4] can be described thus: compounds altering viability of human ES cells (AID 493140; call rule not given here;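 also: cells exposed to compounds for four days before counting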). As to conditions: human embryonic stem cell survival screen; stronger effect = higher value.
Assay [5] in a line: P. berghei load reduction in hepatocytes – cell-based, HepG2, luciferase luminescence, HepG2 viability, primary screen (AID 624349; in the data active = parasite load remaining mostly below about 12%, no sharp cut-off; inactive = mostly above about 10%;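 also: 100% = mean of DMSO negative control wells on the same plate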). As to conditions: P. berghei liver stage in HepG2, luciferase luminescence, concentration not given here; parasite load remaining: stronger effect = lower value; viability: measured here: HepG2 viability without parasites.
The nature of assay [6]: viability loss in pontine glioma line – cell-based, SU-DIPG-XXV, MIPE5.0, CellTiter-Glo, qHTS, dose response (AID 1347065).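 Also: cells exposed to compound for 48 hours before ATP readout.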 As to conditions: CellTiter-Glo ATP luminescence.
Assay [7] is described as follows: viability loss with induced miR-34 in A549 – imaging, A549 dox-inducible miR-34, nuclei and caspase counts, primary screen (AID 1347080;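 active = compounds whose cell count with miR-34 switched on is under 0.7 times the count with it off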). As to conditions: A549 miR-34 inducible, Hoechst nuclei count, 48 h.
The nature of assay [8]: MELAS cybrid and Rieske KO viability enhancers – cell-based, MELAS cybrids, Rieske KO mouse fibroblasts, CellTiter-Glo, primary screen (AID 1508586;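 active = mean z-score across replicates of 1.96 or higher in either the MELAS or the Rieske mutant cell line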;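 also: z relative to plate mean and SD of compound and empty wells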). As to conditions: low glucose.
[9] abbreviates: stronger effect = lower value, cell number ratio, induced over uninduced.
Setting [10] is: measured here: relative caspase fold change +Dox/-Dox.
Setting [11] is: measured here: total cells with miR-34 induction, stronger effect = lower value.
[12] abbreviates: measured here: total cells without miR-34 induction.
Where [13] appears, read: MELAS cybrid survival, CellTiter-Glo 48 h, stronger effect = higher value.
Setting [14] is: Rieske KO mouse fibroblast survival, CellTiter-Glo 72 h.

Records with an inconclusive call do not appear. Calls of active or inactive are those of the source. Unless noted, the limit is not given here; nearly all actives have AC50 up to about 26 µM. Bridge positions count the residues as written; N and C are the ends. Square brackets hold non-standard residues; d marks the D form. Peptide text beside a SMILES is read from it. * marks the point of attachment. X2 = CCC(C)C(N)C1=NC(C(=O)*)CS1; dOrn = NCCC[C@@H](N)C(=O)O

As to `CN(Cc1ccccc1)C(=O)c1ccc(S(=O)(=O)Nc2ccccc2)cc1`, the result in assay [1], in assay [2] and in assay [3] was inactive.
Take `CCC(C)C(N)C1=NC(C(=O)N[C@@H](CC(C)C)C(=O)N[C@H](CCC(=O)O)C(=O)N[C@H](C(=O)N[C@H]2CCCCNC(=O)[C@H](CC(N)=O)NC(=O)[C@@H](CC(=O)O)NC(=O)[C@H](Cc3cnc[nH]3)NC(=O)[C@@H](Cc3ccccc3)NC(=O)[C@H]([C@@H](C)CC)NC(=O)[C@@H](CCCN)NC2=O)[C@@H](C)CC)CS1` (stereo not given in full) (X2-L[dE]IK[dOrn]I[dF]H[dD]N; lactam 4-C): the survival in assay [4] was 9.33 (inactive). In addition, the parasite load remaining in assay [5] is 69.3% (inactive). The viability in assay [5] turned out to be 103%. Besides, the compound was classed as inactive in assay [1], in assay [6], in assay [2] and in assay [3]. The figures for the fold change in assay [7] (setting [9]) and in assay [7] (setting [10]) were 0.898 (inactive) and 1.36, respectively. In addition, the results for the cell count in assay [7] (setting [11]) and in assay [7] (setting [12]) were 9810 and 10900, respectively. Moreover, the values for the z-score in assay [8] (setting [13]) and in assay [8] (setting [14]) were 0.499 (inactive) and -0.0886, respectively.
On to `c1cn2cc(-c3ccc4cn[nH]c4c3)nc(Nc3ccc(N4CCOCC4)cc3)c2n1`, for which the AC50 in assay [1] was 11.8 µM (active); in assay [6], 6.61 µM (active); in assay [2], 14.8 µM (active). Moreover, the call in assay [3] was inactive. Further, the fold change was 0.776 (inactive) in assay [7] (setting [9]) and 0.455 in assay [7] (setting [10]). For the same compound, the cell count worked out at 4570 in assay [7] (setting [11]) and 5880 in assay [7] (setting [12]). The z-score was 1.34 (inactive) in assay [8] (setting [13]) and 0.233 in assay [8] (setting [14]).
Turning to `Nc1nccc(-c2c(-c3ccc(F)cc3)ncn2C2CCCCC2)n1`, the result in assay [1], in assay [2] and in assay [3] was inactive.
Turning to `CSC[C@H]1CN(Cc2c[nH]c3c(N)ncnc23)C[C@@H]1O`, the compound was called inactive in assay [1], in assay [2] and in assay [3].
As to `Cn1cc(-c2cnc3ccc4ccc(CS(=O)(=O)NCc5ccccn5)cc4c(=O)c3c2)cn1`, the outcome in assay [1], in assay [6] and in assay [3] was inactive.
